Test results as given in article PMC11006913.
Substitutions are numbered along the chain they refer to.

Key:
Experiment in all cases: PBM; 200 nM protein, PBS
Details in all cases: dsDNA, one strand shown
SHOX [1] = target: SHOX (Homo sapiens, UniProt O15266 103-189)
SHOX [2] = target: SHOX (Homo sapiens, UniProt O15266 103-189, R173C)
PROP1 [3] = target: PROP1 (Homo sapiens, UniProt O75360 56-141)
PROP1 [4] = target: PROP1 (Homo sapiens, UniProt O75360 56-141, R99H)
PROP1 [5] = target: PROP1 (Homo sapiens, UniProt O75360 56-141, F88S)
Chain of PROP1 (Homo sapiens, UniProt O75360 56-141, F88S) (O75360 56-141 F88S): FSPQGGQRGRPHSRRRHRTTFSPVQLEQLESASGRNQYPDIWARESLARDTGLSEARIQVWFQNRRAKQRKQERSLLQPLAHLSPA

NKX3-2 [6] = target: NKX3-2 (Homo sapiens, UniProt P78367 192-278, P234S)
Chain of NKX3-2 (Homo sapiens, UniProt P78367 192-278, P234S) (P78367 192-278 P234S): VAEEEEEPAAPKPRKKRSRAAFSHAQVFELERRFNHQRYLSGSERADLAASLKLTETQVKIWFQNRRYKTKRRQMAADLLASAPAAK

NKX3-2 [7] = target: NKX3-2 (Homo sapiens, UniProt P78367 192-278)
Chain of NKX3-2 (Homo sapiens, UniProt P78367 192-278) (P78367 192-278): as the sequence (P78367 192-278 P234S) above, with S43P counted along it

CRX [8] = target: CRX (Homo sapiens, UniProt O43186 26-111)
Chain of CRX (Homo sapiens, UniProt O43186 26-111) (O43186 26-111): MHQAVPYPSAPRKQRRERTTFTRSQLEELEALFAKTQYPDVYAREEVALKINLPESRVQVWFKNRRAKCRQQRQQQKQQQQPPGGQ

VENTX [9] = target: T1, VENTX (Homo sapiens, UniProt O95231 78-163, R121Q)
T1 sequence: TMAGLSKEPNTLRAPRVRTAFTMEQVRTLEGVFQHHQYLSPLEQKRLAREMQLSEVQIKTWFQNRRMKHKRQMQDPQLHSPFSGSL

VENTX [10] = target: T2, VENTX (Homo sapiens, UniProt O95231 78-163)
T2 sequence: T1 sequence with Q44R

VENTX [11] = target: T3, VENTX (Homo sapiens, UniProt O95231 78-163, Y115F)
T3 sequence: T1 sequence with Y38F, Q44R

CRX [12] = target: CRX (Homo sapiens, UniProt O43186 26-111, E42D)
Chain of CRX (Homo sapiens, UniProt O43186 26-111, E42D) (O43186 26-111 E42D): as the sequence (O43186 26-111) above, with E17D counted along it

CRX [13] = target: CRX (Homo sapiens, UniProt O43186 26-111, R41L)
Chain of CRX (Homo sapiens, UniProt O43186 26-111, R41L) (O43186 26-111 R41L): as the sequence (O43186 26-111) above, with R16L counted along it

HOXC9 [14] = target: HOXC9 (Homo sapiens, UniProt P31274 178-260, K195R)
Chain of HOXC9 (Homo sapiens, UniProt P31274 178-260, K195R) (P31274 178-260 K195R): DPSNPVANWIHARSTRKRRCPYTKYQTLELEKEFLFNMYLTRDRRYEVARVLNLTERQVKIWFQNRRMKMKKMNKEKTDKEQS

ALX4 [15] = target: ALX4 (Homo sapiens, UniProt Q9H161 200-286)
Chain of ALX4 (Homo sapiens, UniProt Q9H161 200-286) (Q9H161 200-286): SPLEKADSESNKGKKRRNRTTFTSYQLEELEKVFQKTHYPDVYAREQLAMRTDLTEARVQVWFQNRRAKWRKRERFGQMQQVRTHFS

ALX4 [16] = target: ALX4 (Homo sapiens, UniProt Q9H161 200-286, Q225E)
Chain of ALX4 (Homo sapiens, UniProt Q9H161 200-286, Q225E) (Q9H161 200-286 Q225E): as the sequence (Q9H161 200-286) above, with Q26E counted along it

HOXC9 [17] = target: HOXC9 (Homo sapiens, UniProt P31274 178-260)
Chain of HOXC9 (Homo sapiens, UniProt P31274 178-260) (P31274 178-260): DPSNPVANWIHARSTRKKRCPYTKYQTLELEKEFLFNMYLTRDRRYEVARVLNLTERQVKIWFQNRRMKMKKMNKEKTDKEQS

HOXC9 [18] = target: HOXC9 (Homo sapiens, UniProt P31274 178-260, R193K)
Chain of HOXC9 (Homo sapiens, UniProt P31274 178-260, R193K) (P31274 178-260 R193K): as the sequence (P31274 178-260) above, with R16K counted along it

HOXC9 [19] = target: HOXC9 (Homo sapiens, UniProt P31274 178-260, R222W)
Chain of HOXC9 (Homo sapiens, UniProt P31274 178-260, R222W) (P31274 178-260 R222W): as the sequence (P31274 178-260) above, with R45W counted along it

HOXA4 = HOXA4 (Homo sapiens, UniProt Q00056 201-287, R217L)
Chain of HOXA4 (Q00056 201-287 R217L): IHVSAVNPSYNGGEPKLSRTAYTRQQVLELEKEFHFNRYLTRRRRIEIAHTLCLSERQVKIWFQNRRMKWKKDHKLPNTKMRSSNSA

HOXA7 [20] = target: HOXA7 (Homo sapiens, UniProt P31268 116-202)
Chain of HOXA7 (Homo sapiens, UniProt P31268 116-202) (P31268 116-202): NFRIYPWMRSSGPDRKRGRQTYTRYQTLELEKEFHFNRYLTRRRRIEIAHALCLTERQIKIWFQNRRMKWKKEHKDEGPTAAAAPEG

HOXA7 [21] = target: HOXA7 (Homo sapiens, UniProt P31268 116-202, W177C)
Chain of HOXA7 (Homo sapiens, UniProt P31268 116-202, W177C) (P31268 116-202 W177C): as the sequence (P31268 116-202) above, with W62C counted along it

Chain of SHOX (Homo sapiens, UniProt O15266 103-189, R173C) (O15266 103-189 R173C): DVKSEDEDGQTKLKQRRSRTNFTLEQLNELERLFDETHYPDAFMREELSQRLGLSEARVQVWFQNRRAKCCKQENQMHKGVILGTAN
Chain of SHOX (Homo sapiens, UniProt O15266 103-189) (O15266 103-189): as the sequence (O15266 103-189 R173C) above, with C71R counted along it
Chain of PROP1 (Homo sapiens, UniProt O75360 56-141) (O75360 56-141): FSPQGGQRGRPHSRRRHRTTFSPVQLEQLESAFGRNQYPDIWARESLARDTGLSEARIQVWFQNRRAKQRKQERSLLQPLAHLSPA
Chain of PROP1 (Homo sapiens, UniProt O75360 56-141, R99H) (O75360 56-141 R99H): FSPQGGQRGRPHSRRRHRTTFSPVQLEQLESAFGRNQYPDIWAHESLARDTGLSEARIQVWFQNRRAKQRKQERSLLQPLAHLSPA

AGGTCCCC
binding signal (SHOX [1]): 7.19 upbm affinity estimate (log intensity, higher = more binding, comparable within an allelic series) | binding signal (SHOX [2]): 7.17 upbm affinity estimate (log intensity, higher = more binding, comparable within an allelic series)

CCAGGGCG
binding signal (SHOX [1]): 7.04 upbm affinity estimate (log intensity, higher = more binding, comparable within an allelic series) | binding signal (SHOX [2]): 7.02 upbm affinity estimate (log intensity, higher = more binding, comparable within an allelic series) | binding signal (PROP1 [3]): 6.67 upbm affinity estimate (log intensity, higher = more binding, comparable within an allelic series) | binding signal (PROP1 [4]): 6.55 upbm affinity estimate (log intensity, higher = more binding, comparable within an allelic series) | binding signal (PROP1 [5]): 6.42 upbm affinity estimate (log intensity, higher = more binding, comparable within an allelic series) | binding signal (NKX3-2 [6]): 10.3 upbm affinity estimate (log intensity, higher = more binding, comparable within an allelic series) | binding signal (NKX3-2 [7]): 10.2 upbm affinity estimate (log intensity, higher = more binding, comparable within an allelic series)

GAACGCGC
binding signal (SHOX [1]): 7.22 upbm affinity estimate (log intensity, higher = more binding, comparable within an allelic series) | binding signal (SHOX [2]): 7.23 upbm affinity estimate (log intensity, higher = more binding, comparable within an allelic series)

CGCTACCC
binding signal (SHOX [1]): 7.24 upbm affinity estimate (log intensity, higher = more binding, comparable within an allelic series) | binding signal (SHOX [2]): 7.33 upbm affinity estimate (log intensity, higher = more binding, comparable within an allelic series)

CCCGACCC
binding signal (CRX [8]): 7.98 upbm affinity estimate (log intensity, higher = more binding, comparable within an allelic series) | binding signal (VENTX [9]): 7.97 upbm affinity estimate (log intensity, higher = more binding, comparable within an allelic series) | binding signal (VENTX [10]): 8.07 upbm affinity estimate (log intensity, higher = more binding, comparable within an allelic series) | binding signal (VENTX [11]): 8.09 upbm affinity estimate (log intensity, higher = more binding, comparable within an allelic series) | binding signal (CRX [12]): 8.12 upbm affinity estimate (log intensity, higher = more binding, comparable within an allelic series) | binding signal (CRX [13]): 8.25 upbm affinity estimate (log intensity, higher = more binding, comparable within an allelic series)

AGGGGACC
binding signal (CRX [8]): 8.1 upbm affinity estimate (log intensity, higher = more binding, comparable within an allelic series) | binding signal (HOXC9 [14]): 9.61 upbm affinity estimate (log intensity, higher = more binding, comparable within an allelic series) | binding signal (ALX4 [15]): 8.18 upbm affinity estimate (log intensity, higher = more binding, comparable within an allelic series) | binding signal (ALX4 [16]): 8.19 upbm affinity estimate (log intensity, higher = more binding, comparable within an allelic series) | binding signal (CRX [12]): 8.22 upbm affinity estimate (log intensity, higher = more binding, comparable within an allelic series) | binding signal (HOXC9 [17]): 9.69 upbm affinity estimate (log intensity, higher = more binding, comparable within an allelic series) | binding signal (HOXC9 [18]): 9.54 upbm affinity estimate (log intensity, higher = more binding, comparable within an allelic series) | binding signal (HOXC9 [19]): 9.53 upbm affinity estimate (log intensity, higher = more binding, comparable within an allelic series) | binding signal (CRX [13]): 8.23 upbm affinity estimate (log intensity, higher = more binding, comparable within an allelic series)

ACTAATCG
binding signal (CRX [8]): 12.1 upbm affinity estimate (log intensity, higher = more binding, comparable within an allelic series) | binding signal (VENTX [9]): 11.6 upbm affinity estimate (log intensity, higher = more binding, comparable within an allelic series) | binding signal (VENTX [10]): 12.6 upbm affinity estimate (log intensity, higher = more binding, comparable within an allelic series) | binding signal (VENTX [11]): 11.5 upbm affinity estimate (log intensity, higher = more binding, comparable within an allelic series) | binding signal (HOXA4): 11.2 upbm affinity estimate (log intensity, higher = more binding, comparable within an allelic series) | binding signal (CRX [12]): 11.9 upbm affinity estimate (log intensity, higher = more binding, comparable within an allelic series) | binding signal (CRX [13]): 11.3 upbm affinity estimate (log intensity, higher = more binding, comparable within an allelic series)

TGCGATAA
binding signal (CRX [8]): 10.9 upbm affinity estimate (log intensity, higher = more binding, comparable within an allelic series) | binding signal (HOXA7 [20]): 9.91 upbm affinity estimate (log intensity, higher = more binding, comparable within an allelic series) | binding signal (CRX [12]): 10.5 upbm affinity estimate (log intensity, higher = more binding, comparable within an allelic series) | binding signal (HOXA7 [21]): 8.8 upbm affinity estimate (log intensity, higher = more binding, comparable within an allelic series) | binding signal (CRX [13]): 10.4 upbm affinity estimate (log intensity, higher = more binding, comparable within an allelic series)

TAATCTGA
binding signal (CRX [8]): 12.9 upbm affinity estimate (log intensity, higher = more binding, comparable within an allelic series) | binding signal (VENTX [9]): 10.3 upbm affinity estimate (log intensity, higher = more binding, comparable within an allelic series) | binding signal (CRX [12]): 12.8 upbm affinity estimate (log intensity, higher = more binding, comparable within an allelic series) | binding signal (CRX [13]): 12.6 upbm affinity estimate (log intensity, higher = more binding, comparable within an allelic series)

GATTAATA
binding signal (CRX [8]): 12.7 upbm affinity estimate (log intensity, higher = more binding, comparable within an allelic series) | binding signal (VENTX [9]): 11.2 upbm affinity estimate (log intensity, higher = more binding, comparable within an allelic series) | binding signal (VENTX [10]): 11.8 upbm affinity estimate (log intensity, higher = more binding, comparable within an allelic series) | binding signal (VENTX [11]): 11 upbm affinity estimate (log intensity, higher = more binding, comparable within an allelic series) | binding signal (CRX [12]): 12.7 upbm affinity estimate (log intensity, higher = more binding, comparable within an allelic series)
